Experiment [1] is described as follows: inhibitors of TNFa-induced NFkB p65 translocation, primary screen, imaging, HUVEC, MLSMR starter and 10KST1 sets (AID 438;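 active means inhibition above 20% together with a positive visual image hit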;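 further: compound added about 3h40 before a 20 min TNFalpha stimulation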;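 on inhibition: signal is the nuclear over cytoplasmic p65 intensity ratio per well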). The following applies: HUVEC TNFa-induced p65 nuclear translocation; cell count: measured here: nuclei count (cytotoxicity indicator), at 2.08 µM; inhibition: at 2 µM, stronger effect = higher value, 0% TNFa-plus-vehicle, 100% no-TNFa wells.
Experiment [2] can be described thus: reduction of polyQ htt aggregates in cells – imaging, exon1htt(103Q)mCFP cells, high-content imaging, primary screen (AID 483;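 active means visual image review flags a hit and inhibition of aggregation exceeds 20%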;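 further: compound exposure lasted 3 days before fixation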;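 on nuclei count: percent of the per-plate median nuclei count of sample wells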). The following applies: exon1htt(103Q)mCFP cell line, aggregate imaging, at 2 µM; inhibition of aggregation: stronger effect = higher value; nuclei count: measured here: cell count, toxicity.
A short description of experiment [3]: endothelial E-selectin expression blockers – imaging, HUVEC, immunofluorescence, MLSMR starter and 10KST1 sets, primary screen (AID 487;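 active means visually confirmed hit in the image check and inhibition above 20%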;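 on inhibition: signal is fraction of cell area covered by stained E-selectin grains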;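 on nuclei count: 100% = median nuclei count of all wells on the same plate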). The following applies: HUVEC TNFalpha-induced E-selectin immunofluorescence imaging, at 2 µM; inhibition: stronger effect = higher value; nuclei count: measured here: cell number, toxicity.
Experiment [4] has as its target Voltage-gated potassium channel subunit beta-2 (Rattus norvegicus) (UniProt P62483). As to the kind of experiment: inhibitors of rat Kvbeta2 reductase activity – biochemical, NADPH fluorescence, primary screen (AID 622).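 Further: slope of raw intensity against log time taken from 70 to 1610 s.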 The following applies: recombinant KvBeta, 4-cyanobenzaldehyde reduction, at 10 µM, stronger effect = higher value.
The target is the same in experiment [5]. Description: enhancers of rat Kvbeta2 NADPH turnover – biochemical, NADPH fluorescence, primary screen (AID 623;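 active means NADPH fluorescence slope more negative than the mean of all samples by about 3 SD, 99.7% confidence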;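 further: fluorescence intensity change per second fitted from 20 to 320 s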). The following applies: Recombinant KvBeta, NADPH fluorescence decrease slope, 10 min; at 10 µM; stronger effect = lower value.
For experiment [6], the target named is Alpha-2C adrenergic receptor (Homo sapiens) (UniProt P18825). As to the kind of experiment: compounds altering alpha2C-coupled GIRK flux – cell-based, HEK293 alpha2C/GIRK1/2, thallium flux, primary screen (AID 624;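 active means fluorescence slope after compound addition differing from the mean of all screened samples at 99.7% confidence, in either direction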;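 further: slope of fluorescence ratio to pre-addition baseline per second over 15 to 24 s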). The following applies: thallium flux BTC fluorescence, at 10 µM, actives lie on both sides.
Experiment [7] can be described thus: blockers of RIG-like receptor reporter activation – cell-based, Sendai virus stimulus, luciferase, 10K MLSCN set, TLR/RLR signaling modifier project, primary screen (AID 602276;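 active means inhibition at or above 50% at 10 µM; inactive means inhibition below 50%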;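 further: firefly luciferase from ISG56 promoter only with Renilla not read in this screen; 0% = Sendai virus plus DMSO and 100% = medium plus DMSO without virus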). The following applies: HEK293 RL24 IRF3 luciferase reporter, at 10 µM, stronger effect = higher value. On the technique in general: Reporter assays use an easily measured gene product as a stand-in for the process of interest.

Experiment [8] in a line: TLR3 IRF3 reporter activation blockers – cell-based, poly I:C stimulus, luciferase, 10K MLSCN set, primary screen (AID 602277;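 active means inhibition of the reporter signal at or above 50%; inactive means inhibition below 50%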). The following applies: HEK293-TLR3 RL24 IRF3 luciferase reporter, at 10 µM, stronger effect = higher value.

We go through eight compounds from PubChem BioAssay.

Calls of active or inactive are those of the source.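 How the source made its calls, unless noted: active means fluorescence slope higher than the sample average by over 3 SD (cut at about -0.22 in these data, passing the limit was not always enough); inactive means the rest.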

Sequence of Alpha-2C adrenergic receptor (Homo sapiens) (P18825 whole entry, looked up): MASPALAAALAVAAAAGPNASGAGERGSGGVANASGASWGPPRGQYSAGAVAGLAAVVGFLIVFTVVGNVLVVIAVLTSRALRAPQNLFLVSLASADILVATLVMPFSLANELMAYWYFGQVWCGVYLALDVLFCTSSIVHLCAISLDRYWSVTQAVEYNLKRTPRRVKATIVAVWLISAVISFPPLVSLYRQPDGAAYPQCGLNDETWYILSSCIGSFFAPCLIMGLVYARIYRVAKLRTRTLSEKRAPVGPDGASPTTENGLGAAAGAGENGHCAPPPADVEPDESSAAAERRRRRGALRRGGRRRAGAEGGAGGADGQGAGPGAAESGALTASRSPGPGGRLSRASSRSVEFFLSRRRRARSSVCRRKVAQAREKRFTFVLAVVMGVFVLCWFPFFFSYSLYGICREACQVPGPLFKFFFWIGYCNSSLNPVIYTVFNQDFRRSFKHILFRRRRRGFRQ
Sequence of Voltage-gated potassium channel subunit beta-2 (Rattus norvegicus) (P62483 whole entry, looked up): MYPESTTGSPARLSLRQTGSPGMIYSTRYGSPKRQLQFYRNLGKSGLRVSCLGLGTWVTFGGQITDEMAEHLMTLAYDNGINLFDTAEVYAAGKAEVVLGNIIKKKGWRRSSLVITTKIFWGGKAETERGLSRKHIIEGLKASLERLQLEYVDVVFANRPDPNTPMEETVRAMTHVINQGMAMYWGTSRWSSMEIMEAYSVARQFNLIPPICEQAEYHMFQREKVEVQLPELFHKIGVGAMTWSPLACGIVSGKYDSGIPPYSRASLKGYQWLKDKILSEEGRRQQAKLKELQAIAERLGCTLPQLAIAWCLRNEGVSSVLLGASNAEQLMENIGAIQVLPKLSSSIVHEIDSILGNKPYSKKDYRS

Turning to `O=C(CSc1nnc(C2CC2)n1Cc1ccccc1)c1ccc(S(=O)(=O)N2CCOCC2)cc1`, the cell count in experiment [1] is 426. Besides, the inhibition (usually the relative decrease from the control value, in per cent) in experiment [1] is 15.8% (inactive); in experiment [3], -55.3% (inactive); in experiment [7], 13.7% (inactive); in experiment [8], 24% (inactive). In addition, the inhibition of aggregation in experiment [2] was 1.1% (inactive). Also, the nuclei count in experiment [2] amounted to 96.7%; in experiment [3] it was 112%. Besides, the fluorescence slope in experiment [4] is -0.412 (inactive). Also, the NADPH fluorescence slope in experiment [5] was -0.000138 (inactive). For the same compound, the slope in experiment [6] is 0.00543 (inactive).
For the compound `CC(=O)N(C(C)=O)c1c(C#N)c(C)n(-c2ccccc2)c1C(=O)c1ccccc1`, the cell count in experiment [1] was found to be 430. In addition, the inhibition was 8.5% (inactive) in experiment [1], 24.1% (inactive) in experiment [3], 27% (inactive) in experiment [7] and 26.6% (inactive) in experiment [8]. In addition, the inhibition of aggregation in experiment [2] was 4.6% (inactive). Besides, the nuclei count in experiment [2] turned out to be 102%; in experiment [3] it was 110%. Further, in experiment [4], the fluorescence slope is -0.503 (inactive). In addition, the NADPH fluorescence slope in experiment [5] was -3.8e-05 (inactive). Also, in experiment [6], the slope was 0.00413 (inactive).
As to `COc1ccc(N2C(=O)C(Cl)=C(N3CCCC3)C2=O)cc1`, the cell count in experiment [1] is 446. Further, the inhibition in experiment [1] was 10.1% (inactive); in experiment [3], 25.6% (inactive); in experiment [7], -5.83% (inactive); in experiment [8], -8.61% (inactive). For the same compound, the inhibition of aggregation in experiment [2] is -0.8% (inactive). Moreover, the nuclei count in experiment [2] was found to be 101%; in experiment [3] it was 100%. Moreover, the fluorescence slope in experiment [4] was -0.29 (inactive). In experiment [5], the NADPH fluorescence slope is -4.2e-05 (inactive). Moreover, in experiment [6], the slope is 0.00536 (inactive).
On to `CNC(=O)CN(c1ccc(C(C)C)cc1)S(C)(=O)=O`, for which the cell count in experiment [1] amounted to 372. Also, the inhibition in experiment [1] is -0.8% (inactive); in experiment [3], 24.1% (inactive); in experiment [7], 11% (inactive); in experiment [8] it was 35.7% (inactive). Besides, the inhibition of aggregation in experiment [2] was -4.8% (inactive). For the same compound, the nuclei count in experiment [2] and in experiment [3] was 114% throughout. Besides, the fluorescence slope in experiment [4] was -0.397 (inactive). In addition, the NADPH fluorescence slope in experiment [5] was 1.3e-05 (inactive). Also, the slope in experiment [6] was 0.00372 (inactive).
On to `CC(=O)Nc1ccc(S(=O)(=O)N2CCC(NC(C)=O)(c3cccc(F)c3)CC2)cc1`, for which the cell count in experiment [1] came to 682. In addition, the inhibition in experiment [1] was -5.8% (inactive); in experiment [3] it was -10.1% (inactive); in experiment [7] it was 8.44% (inactive); in experiment [8], 28.9% (inactive). The inhibition of aggregation in experiment [2] was -25.6% (inactive). Besides, the nuclei count in experiment [2] was 130%; in experiment [3], 109%. Further, the fluorescence slope in experiment [4] was -0.494 (inactive). The NADPH fluorescence slope in experiment [5] is -4.3e-05 (inactive). Moreover, in experiment [6], the slope was 0.0062 (inactive).
With `O=C(CNC(=O)c1cc2ccccc2o1)NCc1cccs1`, in experiment [1], the cell count is 420. The inhibition is 3.6% (inactive) in experiment [1], -57.3% (inactive) in experiment [3], 5.59% (inactive) in experiment [7] and 16.2% (inactive) in experiment [8]. The inhibition of aggregation in experiment [2] is -2.1% (inactive). For the same compound, the nuclei count in experiment [2] was found to be 107%; in experiment [3] it was 112%. Moreover, the fluorescence slope in experiment [4] was -0.469 (inactive). For the same compound, the NADPH fluorescence slope in experiment [5] was -1.5e-06 (inactive). In experiment [6], the slope is 0.0103 (inactive).
With `CCN(CC)S(=O)(=O)c1ccc(NC(=O)Cn2cnc3ccccc3c2=O)cc1`, in experiment [1], the cell count was 321. The inhibition in experiment [1] is -1.8% (inactive); in experiment [3] it was -112% (inactive); in experiment [7], 12.3% (inactive); in experiment [8], 16% (inactive). For the same compound, the inhibition of aggregation in experiment [2] is 15.7% (inactive). Moreover, the figures for the nuclei count in experiment [2] and in experiment [3] were 96% and 108%, respectively. In addition, in experiment [4], the fluorescence slope is -0.483 (inactive). The NADPH fluorescence slope in experiment [5] was -0.000135 (inactive). Besides, the slope in experiment [6] is 0.0039 (inactive).
With `Cc1nc2sc(C(c3cccs3)N3CC(C)CC(C)C3)c(O)n2n1` (stereo not drawn), in experiment [1], the cell count was 614. The inhibition in experiment [1] was 3.9% (inactive); in experiment [3] it was -12.3% (inactive); in experiment [7], 11.2% (inactive); in experiment [8], 21.5% (inactive). Moreover, the inhibition of aggregation in experiment [2] was 27.2% (inactive). For the same compound, the nuclei count in experiment [2] was 118%; in experiment [3] it was 109%. The fluorescence slope in experiment [4] was -0.545 (inactive). Also, the NADPH fluorescence slope in experiment [5] is 4.4e-06 (inactive). In experiment [6], the slope is 0.00614 (inactive).
